Structures are written as SMILES.

The test system of the assay is OCI-AML2. The assay is described as follows: cell viability relative to vehicle control; higher = less cytotoxic. The following applies: 10 µM; SRSF2 genotype: wt/wt. The gist of the method:
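Four leukaemia lines, as CRISPR-edited mutant clones and isogenic wild-type clones, were tested against Selleck bioactive, kinase and epigenetic probe libraries after removal of identity-inconsistent compounds. Cells were exposed to a single 10 µM dose for 48 h, and CellTiter-Glo luminescence was then read. Viability was calculated relative to the on-plate vehicle control.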
The term cell viability denotes a read-out of living cells in per cent, often relative to untreated cells. In the case of `CC(C)NC[C@@H](C(=O)N1CCN(c2ncnc3c2[C@H](C)C[C@H]3O)CC1)c1ccc(Cl)cc1` [Ipatasertib (GDC-0068)], the cell viability came to 81.2%.

With `O=C1C(=Cc2cccnc2)C(=O)c2ccccc21`, the cell viability was found to be 102%.

Take `N[C@@H](CSC(c1ccccc1)(c1ccccc1)c1ccccc1)C(=O)O`: the cell viability was determined as 11.8%.

As for `CC(C)=CC[C@@H](O)C1=CC(=O)c2c(O)ccc(O)c2C1=O` [Shikonin], the cell viability was 0.25%.

As for `C[C@H]1CN(C[C@H](Cc2ccccc2)C(=O)NCC(=O)O)CC[C@@]1(C)c1cccc(O)c1` [Alvimopan dihydrate], the cell viability worked out at 99.2%.

Take `CC(=O)O[C@H]1CC(=O)OC(C)(C)[C@@H]2CC(=O)[C@]3(C)[C@H](CC[C@@]4(C)[C@@H](c5ccoc5)OC(=O)[C@H]5O[C@]543)[C@@]12C` [Nomilin]: the cell viability came to 101%.

Consider `CC(C)(C)c1nc(-c2ccc(NC(=O)Nc3cccc(C(F)(F)F)c3)c3ccccc23)c2c(N)nccn12` [kira6], for which the cell viability came to 16.5%.

Take `COc1ccc2[nH]c([S+]([O-])Cc3ncc(C)c(OC)c3C)nc2c1` (stereo not drawn) [Omeprazole (Prilosec)]: the cell viability was found to be 100%.

With `COc1ccc2cc([C@H](C)C(=O)O)ccc2c1` [Naproxen Sodium], the cell viability was found to be 98.7%.

For `C#C[C@]1(O)CC[C@H]2[C@@H]3CCC4=CCCC[C@@H]4[C@H]3C(=C)C[C@@]21CC` [Desogestrel], the cell viability turned out to be 63%.

Turning to `COc1ccc2c(c1)c(C1=C(c3c[nH]c4ccccc34)C(=O)NC1=O)cn2CCCN(C)C`, the cell viability came to 49.9%.

Turning to `C[C@@H]1CC[C@]2(C(=O)O[C@@H]3O[C@H](CO)[C@@H](O)[C@H](O)[C@H]3O)CC[C@]3(C)C(=CC[C@@H]4[C@@]5(C)CC[C@H](O)[C@@](C)(CO)[C@@H]5CC[C@]43C)[C@@H]2[C@]1(C)O` [Pedunculoside], the cell viability came out at 104%.

As for `CCc1cc(Nc2nccc(-c3c(-c4ccc(OC)c(C(=O)Nc5c(F)cccc5F)c4)nc4ccccn34)n2)c(OC)cc1N1CCC(N2CCN(S(C)(=O)=O)CC2)CC1`, the cell viability worked out at 98.7%.
